# Screening data as filed in PubChem BioAssay.
# Six1-Eya2 inh – Six1/Eya2 interaction inhibition; activity change, % (no concentration beside the values); 0.56% of 360,000 active; AlphaScreen GST-Six1/His-Eya2 binding, biochemical; stronger effect = lower value; Q15475+O00167; AID 651725; in the data active means activity change below about -65%; inconclusive means mostly about -30% to -63%
#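 Compounds are tested against tagged Six1 and Eya2 proteins bridged by glutathione donor and nickel acceptor beads; after a one-hour incubation at 37 °C without light, AlphaScreen emission is recorded.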
# CtBP-E1A blk – blocks the CtBP interaction with E1A | AlphaScreen GST-E1A/His-CtBP binding, 1536-well; stronger effect = lower value | activity change, % (concentration not given with the values) | 0.49% of 340,000 active | AID 651724; in the data active means activity change below about -65%; inconclusive means mostly about -30% to -63%
#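 AlphaScreen with 125 nM GST-E1A and 125 nM His-CtBP (5X stocks) in Tris pH 8.0, 300 mM NaCl, BSA, Tween 20, TCEP. Compounds preincubated 2 h at 37 deg C, then glutathione donor/nickel acceptor beads added for 1 h at 37 deg C in dark.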
# G9a block – G9a (human) methyltransferase inhibition | 8.8% of 350,000 active | G9a H3K9 monomethylation, AlphaScreen, 2 h | Potency, µM (top dose mostly 102 µM), usual class: inhibitors | Q96KQ7; further: nearly all actives have a fitted effect of over 75% in size
# Target sequence (Q96KQ7 913-1193 limits assumed): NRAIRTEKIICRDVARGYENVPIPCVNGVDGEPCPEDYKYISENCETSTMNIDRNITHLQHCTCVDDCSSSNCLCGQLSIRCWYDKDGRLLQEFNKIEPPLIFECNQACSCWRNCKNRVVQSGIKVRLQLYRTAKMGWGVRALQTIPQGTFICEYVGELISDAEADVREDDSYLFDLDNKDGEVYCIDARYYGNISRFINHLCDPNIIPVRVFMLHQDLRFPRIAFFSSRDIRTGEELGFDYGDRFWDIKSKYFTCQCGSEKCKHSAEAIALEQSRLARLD
#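 Signal arises when biotinylated H3K9 peptide, once monomethylated, bridges streptavidin donor and antibody-captured acceptor beads. Enzyme at 20 nM was preincubated 15 min with test compounds; peptide 500 nM and SAM 20 uM then reacted for 2 h.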
# HP1b chromo inh – inhibitors of HP1-beta chromodomain binding to methylated histone tails; P83916; Potency, µM (series often up to 114 µM), most hits filed as inhibitors; AlphaScreen HP1-beta / biotin-H3K9me3 peptide binding; 0.56% of 390,000 active; further: nearly all actives have a fitted effect of over 70% in size
# Target sequence (P83916 whole entry, looked up): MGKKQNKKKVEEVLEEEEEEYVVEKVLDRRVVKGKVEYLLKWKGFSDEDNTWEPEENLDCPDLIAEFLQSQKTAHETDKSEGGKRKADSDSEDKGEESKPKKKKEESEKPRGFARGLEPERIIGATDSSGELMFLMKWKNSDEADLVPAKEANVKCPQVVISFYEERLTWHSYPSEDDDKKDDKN
#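 Compound inhibition of the preformed complex between 50 nM HP1-beta and 50 nM biotinylated H3K9me3 peptide was read by AlphaScreen. Buffer was PBS pH 7.4 with 0.01% Tween-20. Incubations ran 30 min at room temperature, with 10 ug/mL donor/acceptor beads.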
# BAZ2B inh – blocks human BAZ2B | Q9UIF8 | AlphaScreen BAZ2B-H3K14Ac peptide displacement | Potency, µM (titrated, usually from 114 µM), most hits filed as inhibitors | 4.4% of 360,000 active | AID 504333; further: nearly all actives have a fitted effect of over 60% in size
#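 BAZ2B 50 nM plus b-H3(5-23)K14Ac 50 nM, PBS pH 7.4/0.01% Tween-20, 30 min RT; compound added (max 110 uM), 30 min RT; streptavidin donor/Ni-chelate acceptor beads 10 ug/mL final, 20 min dark; AlphaScreen read.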
# JMJD2A Tudor – blocks the human JMJD2A Tudor domain. O75164. AlphaScreen JMJD2A-Tudor / H3K4me3 peptide binding. Potency, µM (highest dose often 114 µM), usual class: inhibitors. 4.4% of 390,000 active; further: nearly all actives have a fitted effect of over 50% in size
# Numbers stand for hits; - = inactive; ? = inconclusive; . = no result shown; [ ] = dose if it differs, or a comment. Sampled rows, rich in hits. Any-hit rate of the full collection: about 10%. Unless noted, the call rests on the fitted dose curve; in most records, active means well fitted inhibition curve with a large enough effect; inconclusive means small, poorly fitted or top-dose-only effect; inactive means no such curve, though single readings can be large or run the other way.
SMILES,Six1-Eya2 inh,CtBP-E1A blk,G9a block,HP1b chromo inh,BAZ2B inh,JMJD2A Tudor
Nc1nccc(/C=C/c2c(Cl)cccc2Cl)n1,-,-,-,-,-,-
COc1ccc(C(=O)NC(=S)NCCO)cc1Br,-,-,44.7µM,-,-,-
CCOc1ccc(-c2nnc(SCC(=O)Nc3ccc(C)cc3Cl)o2)cc1,.,.,?,-,-,-
O=C1OC(c2ccc(Cl)cc2)/C(=C(/O)c2ccccc2)C1=O (stereo unspecified),-,-,.,-,?,31.6µM
COc1ccc(C(=O)N2CCN(c3nc(C4CC4)nc4sc(C)c(C)c34)CC2)cc1,-,-,40µM,-,?,?
C#CCOCCOCCOCCNc1nc(N2CCN(C(=O)CCCCCCCCCCNC(=O)[C@H](CCCCN)n3cc(C)nn3)CC2)nc(N2CCN(C(=O)CCCCCCCCCCNC(=O)[C@H](CCCN=C(N)N)n3cc(C[C@@H](C)CC)nn3)CC2)n1,-,-,-[2.33 µM],?,?,56µM
Cc1ccccc1N1CCN(C(=O)CCN2C(=O)c3ccccc3C2=O)CC1,-,-,-[0.0925 µM],-,-,-
O=C1Nc2ccc(Br)cc2C1Cc1ccccc1F (stereo unspecified),-,-,.,-,-,-
COc1ccc(/C(C)=N/NC(=O)CNC(=O)Cc2ccccc2)c(OC)c1,-,.,.,-,-,-
Oc1ccc(Cl)cc1C=NN1CCCCCC1,-,-,.,-,.,56.2µM
CCc1c(-c2cccc(Cl)c2)ncn1Cc1cccc(-c2ccccc2)c1,-,-,.,.,.,.
Cc1c2cn[nH]c(=O)c2c(C)n1-c1ccccc1,-,-,-,-,?,-
CN(C)c1cccc(C(=O)NC2CCCCCC2)c1,-,-,8.9µM,-,-,?
CC(C)Oc1ccc(C(=O)Nc2ccc(N(C)C)cc2)cc1,-,-,3.5µM,-,-,?
O=C(COC(=O)C1CC2CCCC(C1)C2=O)c1cccc(Br)c1 (stereo unspecified),-,.,?,-,-,-
CSc1nn(Cc2ccc(Cl)cc2)c(N(C(C)=O)C(C)=O)c1S(=O)(=O)c1ccccc1,.,.,-,-,-,-
CCN(CC)S(=O)(=O)c1ccc(N2CCOCC2)c(NC(=O)c2cc(-c3ccccn3)nc3ccccc23)c1,-,-,-,-,-,-
Cc1nnc(NC(=O)c2cccc(S(=O)(=O)N3CC(c4ccccc4)CC3=O)c2)s1 (stereo unspecified),-,-,50.1µM,-,-,-
CCCC1=C(C(=O)OCC)C(c2ccc(N(C)C)cc2)n2ncnc2N1 (stereo unspecified),-,-,44.7µM,-,?,?
O=C(NCC1CCCO1)C(c1cccs1)N(Cc1ccccc1)C(=O)c1ccc(-c2ccccc2)[nH]1 (stereo unspecified),-,-,?,?,?,?
O/C(=C\c1nc2ccccc2[nH]1)c1cccs1,-,-,25.1µM,-,-,-
N#C/C(=C\c1ccc(N2CCOCC2)o1)C(=O)Nc1ccc(O)cc1,?,?,40µM,-,?,-
O=C1C2Sc3[nH]c(=O)sc3C(c3ccccc3)C2C(=O)N1c1ccc(Cl)cc1 (stereo unspecified),-,-,-[0.501 µM],-,?,?
FC(F)(F)c1cnc(-n2cc[nH]c2=S)c(Cl)c1,-,-,32µM,-,-,79µM
Cc1ccc(Cl)cc1N1CCN(C(=O)Cc2cn(C)c3ccccc23)CC1,-,-,12.6µM,?,?,?
CCN1/C(=C/c2ccc3cc(C)ccc3[n+]2C)Sc2ccc3sccc3c21,-,.,16µM,-,45µM,14µM
COc1ccc(C(=O)OCC(=O)c2ccc(S(=O)(=O)N3CCCCC3)cc2)c(OC)c1,-,-,?,-,-,-
O=C(CCCCCNc1nc(=S)[nH]c2ccccc12)N1CCN(c2ccccn2)CC1,.,.,?,.,-,.
CCOc1ccc(NC(=O)CSc2nnc(CNC(=O)c3ccco3)o2)cc1,-,-,-,-,-,-
